These results are taken from PubChem BioAssay AID567 (The Scripps Research Institute Molecular Screening Center, 2006).

Among all 65,000 compounds or so, about 370 (0.57%) were called active. The full list was thinned out, with actives kept by preference. Unmarked numbers belong to inactive results.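 How the source made its calls: active means activation above the screen-wide mean activation plus 3 SD (cut at about 19% in these data); inactive means the rest.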

5-hydroxytryptamine receptor 1A (Homo sapiens), sequence (P08908 whole entry, looked up): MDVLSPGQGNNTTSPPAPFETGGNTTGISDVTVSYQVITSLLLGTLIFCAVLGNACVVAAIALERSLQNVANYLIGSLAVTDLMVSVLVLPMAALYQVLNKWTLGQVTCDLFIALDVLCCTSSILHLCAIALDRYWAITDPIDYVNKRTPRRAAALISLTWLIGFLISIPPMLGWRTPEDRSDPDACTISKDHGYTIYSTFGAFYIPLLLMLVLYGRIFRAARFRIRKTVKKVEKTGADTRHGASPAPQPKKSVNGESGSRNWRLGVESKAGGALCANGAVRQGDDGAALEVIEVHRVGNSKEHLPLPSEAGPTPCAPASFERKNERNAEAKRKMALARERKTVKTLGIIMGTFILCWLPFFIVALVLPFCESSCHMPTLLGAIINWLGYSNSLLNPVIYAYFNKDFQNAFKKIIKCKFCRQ

The test concerns the target 5-hydroxytryptamine receptor 1A (Homo sapiens) (UniProt P08908). Briefly: human 5-HT1a receptor agonists, primary screen, cell-based, CHO, Ga15 NFAT-bla reporter (AID 567).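 Further: 0% = DMSO wells and 100% = 5-CT at EC100.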 The settings on record: CHO 5-HT1a Ga15 NFAT-bla reporter, FRET ratio; at 10 µM; active compounds read high; 0% basal, 100% maximal reference agonist.
Turning to `N#CNC1=NCN(CCc2ccccc2)CN1`, the activation was -0.74%.

As for `Cc1ccc(C(=O)CS(C)(=O)=O)cc1`, the activation is -5.39%. Under `CCc1ccccc1N(CC(=O)N1CCN(c2ccccc2F)CC1)S(C)(=O)=O` stands -1.54%; under `Cc1noc(NS(=O)(=O)c2ccc(NC(=O)C34CCC(CC3)C4)cc2)c1C`, 0.73%. Under `Cc1noc(COc2ccccc2OCC(O)CNC(C)(C)C)n1` (stereo unspecified) stands 2.09%; under `O=C(NC1CC2CCCC(C1)N2C(=O)N1CCCCC1)C1CCCCC1` (stereo unspecified), 2.68%. On to `CCOc1ccc(NC(=O)Nc2cc(C)ccc2OC)cc1`, for which the activation is -4.41%. Under `CCC(C)NC(=O)C1CCC(=O)N1Cc1ccc(C)cc1` (stereo unspecified) stands -3.11%. The figure for `CCOCCCN1C(=O)CN(C2CCCCC2)C(=O)C1c1ccc(OCC)c(OC)c1` (stereo unspecified) is 0.91%.

Regarding `CC(=O)c1cccc(S(=O)(=O)N2CCC(n3nnc4cc(F)ccc43)CC2)c1`, the activation was 1.45%. Under `CCN1CCN(Cc2nc3c(c(=O)n(C)c(=O)n3C)n2CC(=O)c2ccccc2)CC1` stands -1.47%; under `COc1ccc(CC(NC(C)=O)C(=O)NC2CCN(C(=O)Nc3ccc(C#N)cc3)CC2)cc1OC` (stereo unspecified), 0.53%. Regarding `CSc1ccc(-c2c(C#N)c(N)nc3c2c(C)nn3-c2ccccc2)cc1`, the activation is 1.16%. For `c1cnc(NC2C3CC4CC(C3)CC2C4)nc1` (stereo unspecified), the activation was -0.19%. Under `O=c1c2cc3c(=O)n(CC4CCCO4)c(=O)c3cc2c(=O)n1CC1CCCO1` (stereo unspecified) stands -2.73%; under `Cc1nonc1OCCn1nnnc1N`, 0.59%. Under `COc1cccc2c(=O)n(CC(=O)N3CCCCCC3)ccc12` stands -2.41%; under `Cc1cnc(NC(=O)CSc2nnc(-c3ccc(Cl)cc3Cl)n2N)s1`, -1.25%; under `CC(=O)Nc1ccc(S(=O)(=O)Nc2nc3n(n2)C(c2ccccc2)CC(=O)N3)cc1` (stereo unspecified), -0.5%. Regarding `COc1ccc(C)cc1NC(=O)CSc1nc(SC)ns1`, the activation was -0.56%. The figure for `Cc1cccc(NC(=O)C2CCCN2S(=O)(=O)c2ccc(F)cc2)c1C` (stereo unspecified) is 0.24%. Under `CCCC(=O)Nc1ccc(C(=O)NCCCn2ccnc2)cc1` stands -3.99%; under `O=C(COc1ccc(S(=O)(=O)NCCc2ccccc2)cc1)N1CCCC1`, -3.17%; under `CCCOC(=O)CC1C(=O)NCCN1Cc1ccc(F)cc1` (stereo unspecified), 1.2%. Under `CNC(=O)c1nnn(-c2ccccc2)c1C(=O)NC` stands -1.73%; under `COC(=O)c1ccc2c(=O)n(CC3CCCO3)c(=S)[nH]c2c1` (stereo unspecified), 66.3% (active).

`COc1ccc(C2C3=C(CC(C)(C)CC3=O)Oc3ncn4nc(-c5cccnc5)nc4c32)cc1OC` (stereo unspecified): the activation was -3.54%. The figure for `COc1ccc(C)cc1NC(=O)c1[nH]c(C)c(C(C)=O)c1C` is 43.5% (active); for `Cn1c(C(=O)NCCN2CCc3ccccc3C2)cc2c(=O)[nH]c3ccccc3c21` it is -1.75%. Under `CC1CCCN(c2ccc(C(=O)NCCc3ccccc3)cn2)C1` (stereo unspecified) stands -0.9%; under `CCOC(=O)c1c(C)[nH]c(C(=O)NCc2ccccc2OC)c1C`, -0.94%.

With `Cc1cccc(N2CCN(C(c3ccccc3)c3nnnn3CC3CCCO3)CC2)c1C` (stereo unspecified), the activation was -0.4%. The figure for `O=C(CN1C2CCC1CC(NC(=O)C1CC1)C2)NCc1ccccc1` (stereo unspecified) is 0.81%; for `O=C(CCCC(=O)N(CC(=O)NC1CCCC1)Cc1ccccc1Cl)Nc1ccccn1` it is 0.54%. The figure for `O=C1c2ccccc2-c2ncnc3c(N4CCOCC4)cc(N4CCOCC4)c1c23` is 0.99%. For `Cc1cc(=O)cc(C)[nH]1`, the activation is -2.27%. The figure for `O=C(C(c1ccccc1)c1ccccc1)N1CCN(CC(O)COc2ccccc2)CC1` (stereo unspecified) is -2.69%. Under `O=C(Nc1ccccc1N1CCN(c2ccccc2)CC1)c1cccc(F)c1` stands 3.42%; under `COc1cc2ccccc2cc1C(=O)Nc1ccc(S(=O)(=O)Nc2cc(C)on2)cc1`, 0.01%. Consider `CCn1c(SCC(=O)Nc2ccc3c(c2)OCCO3)nc2c(c1=O)SC(C)C2` (stereo unspecified), for which the activation is 1.05%. Take `O=C(c1ccc(S(=O)(=O)N2CCOCC2)cc1)N1CCN(c2ccccc2)CC1`: the activation is -2.91%.

Regarding `CCn1c(SCC(=O)Nc2cc(C)ccc2C)nnc1-c1cnccn1`, the activation was -3.82%.

Turning to `CCC(=O)c1ccc(OCC(O)CN2C(=O)NC(C)(C)C2=O)cc1` (stereo unspecified), the activation was 80.3% (active). Under `O=C(CSc1nnc(-c2ccco2)o1)NCC(=O)c1ccccc1` stands 0.23%. Under `COc1ccc(F)cc1S(=O)(=O)Nc1ccc2c(c1)OCO2` stands -5.74%. Under `CCOC(=O)N1CCC(NC(=O)C(C)n2c3ccccc3c3cnn(C)c(=O)c32)CC1` (stereo unspecified) stands -1.53%; under `O=C(CS(=O)(=O)c1cn(Cc2cccc(F)c2)c2ccccc12)N1CCCCC1`, 0.6%; under `CC1CCN(C(=O)Cn2cc(C(=O)c3ccco3)c3ccccc32)CC1`, -0.71%. As for `O=C(C1=C(O)C(=O)N(c2ncccn2)C1c1cccs1)c1ccco1` (stereo unspecified), the activation was -1.27%. The figure for `CCCOc1ccc(N2CC(C(=O)Nc3ccccn3)CC2=O)cc1` (stereo unspecified) is -1.38%; for `CCn1c(SCC(=O)Nc2nccs2)nnc1-c1ccncc1` it is -0.84%. Turning to `CN1C(=O)c2ccc(NC(=O)c3c(F)c(F)c(F)c(F)c3F)cc2C1=O`, the activation is -1.19%.

On to `CCC(C(=O)N1CCOCC1)n1c(C(=O)OC)cc2occc21` (stereo unspecified), for which the activation was -0.28%. Under `CN(C)c1ccc(NC(=O)c2ccncc2)c2ccccc12` stands -2.38%. On to `O=C(CCn1c(=O)[nH]c2ccccc2c1=O)NCCCN1CCN(c2cccc(Cl)c2)CC1`, for which the activation is 21.7% (active). The figure for `O=C(c1cccs1)N1CCCC(c2nc(-c3ccc(F)cc3)no2)C1` (stereo unspecified) is -1.69%; for `CCOc1ccc2nc(SC(CC)C(=O)Nc3cc(C)on3)sc2c1` (stereo unspecified) it is 0.42%. Under `Cn1c(=O)c2c(ncn2CC(=O)N2CCN(c3ccccc3)CC2)n(C)c1=O` stands -0.49%.

As to `Cc1cc(C(=O)COC(=O)CCCN2C(=O)c3ccccc3C2=O)c(C)n1C`, the activation is -2.69%. The figure for `O=C(O)CCCC(=O)Nc1ccccc1-n1ccnc1` is -6.2%; for `COc1ccc(NC(=O)CN(C)S(=O)(=O)c2ccccc2)cc1OC` it is -0.21%; for `O=C(COC(=O)CCc1c[nH]c(=O)[nH]1)Nc1ccccc1Cl` it is -0.97%. `Cn1c(Cc2csc(N)n2)nnc1SC/C=C/c1ccccc1`: the activation was 0.48%. For `CN(C)c1cc[n+](Cc2ccccc2)cc1`, the activation is 0.31%. On to `CCCC(=O)Nc1nnc(CC(=O)OCC)s1`, for which the activation is -1.79%. With `O=S(=O)(Nc1ccccn1)c1ccc(Oc2ccccc2)cc1`, the activation is 0.59%. Under `COc1ccc(C(=O)Nc2ccc(S(=O)(=O)Nc3onc(C)c3C)cc2)cc1OC` stands -4.48%; under `Cc1[nH]c2ccc(S(N)(=O)=O)cc2c1C`, -0.45%; under `CC(C)NS(=O)(=O)c1ccc(CCC(=O)N2CCOCC2)cc1`, -3.1%.

As to `Cc1ccc(CNC(=O)C2CCCN(S(C)(=O)=O)C2)cc1` (stereo unspecified), the activation is 0.44%.

Take `CCCNS(=O)(=O)c1ccc(CCC(=O)NCc2cccnc2)cc1`: the activation is 0.51%.

For `Cc1ccc(NC(=O)Cn2nc(C)c3ccccc3c2=O)c(C)c1`, the activation is -0.44%. The figure for `Cc1noc(NS(=O)(=O)c2ccc(N3CC(O)=C(c4ccccc4)C3=N)cc2)c1C` is 147% (active); for `CCOc1ccccc1C1C(C(=O)OC)=CN(C)C=C1C(=O)OC` it is 20.1% (active); for `COc1ccc(S(=O)(=O)N2CCC(C(=O)N3CCOCC3)CC2)cc1OC` it is -2.94%. Under `CCCC(=O)Nc1ccccc1N1CCN(C(=O)c2ccccc2)CC1` stands 0.59%; under `CC(C)CCNC(=O)C1CCCN(S(=O)(=O)c2ccc(F)cc2)C1` (stereo unspecified), 0.42%; under `COC(=O)c1ccc(C2NC(=O)NC(C)=C2C(=O)N(C)C)cc1` (stereo unspecified), -3.69%. The figure for `COc1ccccc1CNC(=O)CCCn1c(=O)c2ccccc2n(CC(=O)NC2CCCC2)c1=O` is -2.51%. For `O=C(c1ccc(-n2cnnn2)cc1)N1CCN(C(c2ccccc2)c2ccccc2)CC1`, the activation was -2.96%. Under `C=C(Br)Cn1c(CCCC)nc2ccccc21` stands 0.52%; under `O=c1c2ccccc2oc2nc3n(c(=O)c12)CCCS3`, -0.78%; under `CC(C)(C)n1nc2c(c1NC(=O)c1ccc(S(=O)(=O)N3CCCC3)cc1)CS(=O)C2` (stereo unspecified), -0.05%. In the case of `Cc1ccc(C(=O)N(CN2CCCC2=O)c2ccc(F)cc2)cc1`, the activation is -4.03%. On to `CCCOC(=O)c1[nH]c2c(c1C)C(=O)CC(c1cc(OC)c(OC)c(OC)c1)C2` (stereo unspecified), for which the activation was -1.49%. Under `CNC(=O)CSc1nnc(CCc2ccccc2)n1-c1ccccc1` stands 0.04%; under `CCCc1nc(-c2ccccc2O)n(-c2ccccc2)n1`, -3.29%. Under `CCN1C(=O)C(C(=O)NC(C)c2ccccc2)C2CC1(C)Oc1ccccc12` (stereo unspecified) stands -0.28%.

For `CCOc1ccc2[nH]c(=O)c(C(c3nnnn3CCOC)N3CCOCC3)cc2c1` (stereo unspecified), the activation was -1.3%. The figure for `O=C1CCC(Cc2ccccc2)N1` (stereo unspecified) is -0.21%; for `CCC1CCCCN1C(=O)Nc1cccc(NC(=O)N2CCCCC2CC)c1` (stereo unspecified) it is -2.03%; for `COC(=O)c1ccc(Oc2nc(Nc3ccc(F)cc3)nc(N3CCCC3)n2)cc1` it is 0.02%. The figure for `CC(C)(C)n1c(=O)[nH]c2c(c1=O)CCC2` is -0.19%; for `Cn1c(=O)c(=O)n(C)c2cc(S(=O)(=O)NCCc3ccccc3)ccc21` it is -2.1%. The figure for `O=C(NC1CCCCC1)c1ccc2c(=O)n(CC3CCCO3)c(=O)[nH]c2c1` (stereo unspecified) is -3.15%; for `Cc1cc(N2C(=O)c3ccc(C(=O)NCc4ccccc4)cc3C2=O)no1` it is -3.09%.
